Measurements as given in the supplement of paper PMC11732987, “Enantioselective OTUD7B fragment discovery through chemoproteomics screening and high-throughput optimisation” (Communications Chemistry, 2025).

Key:
Test in all cases: log2 ratio of Biotin-Ahx-Ub-VS probe labelling (fragment/DMSO); higher = less target engagement (more negative = stronger competition), active = hit call of the paper (q ≤ 0.05, log2 ratio ≤ -1)
Settings in all cases: compound concentration: 200 uM; treatment time: 3 h
USP34 = USP34 (UniProt Q70CQ2)
Outline: (§1)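 Average log2 ratios of fragment over vehicle were obtained by unpaired t-test from global-median-normalised Spectronaut label-free quantities. Proteins with ≥2 unique peptides were included. HEK293T lysate (495 µg per sample) was treated in triplicate with fragment at 200 µM or vehicle for 3 h, then with Biotin-Ahx-Ub-VS at 0.5 µM final for 1 h, and labelled DUBs were NeutrAvidin-enriched and run by diaPASEF LC-MS/MS.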

USP36 = biological target: T1, USP36 (UniProt Q9P275)
T1 sequence (whole entry): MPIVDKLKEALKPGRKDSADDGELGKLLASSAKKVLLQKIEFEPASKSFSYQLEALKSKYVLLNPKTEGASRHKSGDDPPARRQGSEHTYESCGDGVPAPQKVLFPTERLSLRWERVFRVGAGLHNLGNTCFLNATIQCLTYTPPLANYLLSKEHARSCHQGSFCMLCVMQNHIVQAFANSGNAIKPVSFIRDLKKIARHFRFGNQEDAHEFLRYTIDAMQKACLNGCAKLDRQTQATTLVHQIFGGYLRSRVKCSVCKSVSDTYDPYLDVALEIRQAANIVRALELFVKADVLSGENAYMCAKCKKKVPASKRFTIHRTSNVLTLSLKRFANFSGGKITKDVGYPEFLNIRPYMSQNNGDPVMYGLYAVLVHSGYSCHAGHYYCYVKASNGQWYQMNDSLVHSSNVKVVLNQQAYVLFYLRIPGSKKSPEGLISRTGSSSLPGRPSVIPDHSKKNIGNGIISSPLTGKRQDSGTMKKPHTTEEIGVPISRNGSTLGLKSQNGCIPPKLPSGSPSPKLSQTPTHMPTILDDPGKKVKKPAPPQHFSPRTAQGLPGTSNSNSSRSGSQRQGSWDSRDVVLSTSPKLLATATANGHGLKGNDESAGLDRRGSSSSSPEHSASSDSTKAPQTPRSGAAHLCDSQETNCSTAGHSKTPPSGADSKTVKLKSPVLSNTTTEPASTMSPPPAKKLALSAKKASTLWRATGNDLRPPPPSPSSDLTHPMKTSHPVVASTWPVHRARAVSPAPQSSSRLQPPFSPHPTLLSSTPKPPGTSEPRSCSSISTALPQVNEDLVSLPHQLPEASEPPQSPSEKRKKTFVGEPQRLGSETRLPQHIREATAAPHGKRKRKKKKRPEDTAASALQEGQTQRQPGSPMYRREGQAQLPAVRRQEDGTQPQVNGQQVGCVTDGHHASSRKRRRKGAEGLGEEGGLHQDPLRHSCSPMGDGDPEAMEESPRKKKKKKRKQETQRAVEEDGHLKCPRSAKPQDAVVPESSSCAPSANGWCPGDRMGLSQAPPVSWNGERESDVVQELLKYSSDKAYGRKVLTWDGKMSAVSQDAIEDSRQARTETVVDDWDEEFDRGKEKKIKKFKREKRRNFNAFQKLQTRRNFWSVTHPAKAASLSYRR
Outline: as §1

USP38 = biological target: T2, USP38 (UniProt Q8NB14)
T2 sequence (whole entry): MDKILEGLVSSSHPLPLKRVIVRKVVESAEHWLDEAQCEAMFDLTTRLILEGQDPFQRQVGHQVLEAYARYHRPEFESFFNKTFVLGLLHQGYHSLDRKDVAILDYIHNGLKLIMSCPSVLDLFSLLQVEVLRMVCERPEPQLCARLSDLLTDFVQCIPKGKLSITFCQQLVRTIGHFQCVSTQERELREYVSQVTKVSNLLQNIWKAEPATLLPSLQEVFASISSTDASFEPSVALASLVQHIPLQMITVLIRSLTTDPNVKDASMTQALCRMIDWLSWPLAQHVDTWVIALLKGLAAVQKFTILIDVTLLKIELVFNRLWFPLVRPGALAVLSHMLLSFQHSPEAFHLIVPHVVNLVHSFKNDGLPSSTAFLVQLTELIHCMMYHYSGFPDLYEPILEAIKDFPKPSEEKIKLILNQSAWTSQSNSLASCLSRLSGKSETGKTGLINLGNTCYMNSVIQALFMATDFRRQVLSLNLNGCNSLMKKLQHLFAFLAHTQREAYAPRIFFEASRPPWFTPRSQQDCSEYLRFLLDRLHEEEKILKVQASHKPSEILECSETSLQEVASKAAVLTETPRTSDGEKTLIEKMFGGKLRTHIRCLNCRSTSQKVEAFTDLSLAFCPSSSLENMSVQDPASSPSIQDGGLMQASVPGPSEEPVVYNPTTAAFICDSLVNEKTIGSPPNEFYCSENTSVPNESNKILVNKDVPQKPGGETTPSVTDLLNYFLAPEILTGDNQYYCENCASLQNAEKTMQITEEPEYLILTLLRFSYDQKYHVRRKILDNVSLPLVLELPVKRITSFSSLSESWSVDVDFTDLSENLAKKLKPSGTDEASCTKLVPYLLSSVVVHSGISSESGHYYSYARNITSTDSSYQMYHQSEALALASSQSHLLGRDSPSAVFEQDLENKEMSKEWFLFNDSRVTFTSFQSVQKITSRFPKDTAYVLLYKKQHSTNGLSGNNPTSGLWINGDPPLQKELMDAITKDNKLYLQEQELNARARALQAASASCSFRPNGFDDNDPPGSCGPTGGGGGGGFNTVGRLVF
Outline: as §1

USP39 = biological target: T3, USP39 (UniProt Q53GS9)
T3 sequence (whole entry): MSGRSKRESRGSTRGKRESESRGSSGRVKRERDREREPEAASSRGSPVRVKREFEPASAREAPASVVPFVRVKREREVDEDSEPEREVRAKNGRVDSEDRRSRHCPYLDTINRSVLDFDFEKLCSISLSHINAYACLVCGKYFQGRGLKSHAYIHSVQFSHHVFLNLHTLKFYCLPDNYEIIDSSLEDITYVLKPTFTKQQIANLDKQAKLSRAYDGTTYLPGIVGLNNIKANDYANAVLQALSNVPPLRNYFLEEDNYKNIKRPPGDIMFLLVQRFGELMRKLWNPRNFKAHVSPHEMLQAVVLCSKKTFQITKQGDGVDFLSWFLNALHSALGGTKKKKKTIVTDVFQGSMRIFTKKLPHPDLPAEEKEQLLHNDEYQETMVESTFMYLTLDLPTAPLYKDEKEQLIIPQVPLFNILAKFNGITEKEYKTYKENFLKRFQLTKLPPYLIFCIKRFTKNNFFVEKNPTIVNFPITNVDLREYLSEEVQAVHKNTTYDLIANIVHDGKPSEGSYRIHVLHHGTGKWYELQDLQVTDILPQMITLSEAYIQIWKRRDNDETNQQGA
Outline: as §1

USP4 = biological target: T4, USP4 (UniProt Q13107)
T4 sequence (whole entry): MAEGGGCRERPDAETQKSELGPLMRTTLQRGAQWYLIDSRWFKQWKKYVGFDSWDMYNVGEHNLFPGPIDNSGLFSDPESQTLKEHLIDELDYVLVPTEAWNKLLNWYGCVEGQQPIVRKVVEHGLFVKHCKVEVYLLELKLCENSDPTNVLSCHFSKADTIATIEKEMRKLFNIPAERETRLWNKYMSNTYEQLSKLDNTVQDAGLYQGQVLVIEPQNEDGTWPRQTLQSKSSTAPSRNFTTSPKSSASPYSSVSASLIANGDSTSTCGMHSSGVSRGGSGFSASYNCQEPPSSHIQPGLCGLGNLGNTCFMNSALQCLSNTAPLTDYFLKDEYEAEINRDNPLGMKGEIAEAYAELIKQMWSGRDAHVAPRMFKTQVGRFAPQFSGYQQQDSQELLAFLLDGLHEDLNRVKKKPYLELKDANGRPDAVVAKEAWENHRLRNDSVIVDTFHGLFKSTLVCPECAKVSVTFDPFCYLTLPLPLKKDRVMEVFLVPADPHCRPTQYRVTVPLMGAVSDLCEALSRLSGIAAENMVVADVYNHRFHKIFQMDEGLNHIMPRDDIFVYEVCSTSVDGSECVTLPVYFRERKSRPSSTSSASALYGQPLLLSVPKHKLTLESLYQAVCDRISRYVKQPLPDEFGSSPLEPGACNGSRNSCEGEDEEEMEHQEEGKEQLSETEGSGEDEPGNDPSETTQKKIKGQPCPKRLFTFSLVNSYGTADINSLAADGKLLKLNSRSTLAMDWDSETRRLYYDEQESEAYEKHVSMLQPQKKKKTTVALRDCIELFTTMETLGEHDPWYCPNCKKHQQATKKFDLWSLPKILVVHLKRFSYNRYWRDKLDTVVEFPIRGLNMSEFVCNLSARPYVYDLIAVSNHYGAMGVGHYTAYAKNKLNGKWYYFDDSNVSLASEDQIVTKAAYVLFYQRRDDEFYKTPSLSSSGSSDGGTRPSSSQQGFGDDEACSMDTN
Outline: as §1

Measured: log2 ratio of Biotin-Ahx-Ub-VS probe labelling

Chain of USP34 (Q70CQ2 whole entry, the tested form may be a part): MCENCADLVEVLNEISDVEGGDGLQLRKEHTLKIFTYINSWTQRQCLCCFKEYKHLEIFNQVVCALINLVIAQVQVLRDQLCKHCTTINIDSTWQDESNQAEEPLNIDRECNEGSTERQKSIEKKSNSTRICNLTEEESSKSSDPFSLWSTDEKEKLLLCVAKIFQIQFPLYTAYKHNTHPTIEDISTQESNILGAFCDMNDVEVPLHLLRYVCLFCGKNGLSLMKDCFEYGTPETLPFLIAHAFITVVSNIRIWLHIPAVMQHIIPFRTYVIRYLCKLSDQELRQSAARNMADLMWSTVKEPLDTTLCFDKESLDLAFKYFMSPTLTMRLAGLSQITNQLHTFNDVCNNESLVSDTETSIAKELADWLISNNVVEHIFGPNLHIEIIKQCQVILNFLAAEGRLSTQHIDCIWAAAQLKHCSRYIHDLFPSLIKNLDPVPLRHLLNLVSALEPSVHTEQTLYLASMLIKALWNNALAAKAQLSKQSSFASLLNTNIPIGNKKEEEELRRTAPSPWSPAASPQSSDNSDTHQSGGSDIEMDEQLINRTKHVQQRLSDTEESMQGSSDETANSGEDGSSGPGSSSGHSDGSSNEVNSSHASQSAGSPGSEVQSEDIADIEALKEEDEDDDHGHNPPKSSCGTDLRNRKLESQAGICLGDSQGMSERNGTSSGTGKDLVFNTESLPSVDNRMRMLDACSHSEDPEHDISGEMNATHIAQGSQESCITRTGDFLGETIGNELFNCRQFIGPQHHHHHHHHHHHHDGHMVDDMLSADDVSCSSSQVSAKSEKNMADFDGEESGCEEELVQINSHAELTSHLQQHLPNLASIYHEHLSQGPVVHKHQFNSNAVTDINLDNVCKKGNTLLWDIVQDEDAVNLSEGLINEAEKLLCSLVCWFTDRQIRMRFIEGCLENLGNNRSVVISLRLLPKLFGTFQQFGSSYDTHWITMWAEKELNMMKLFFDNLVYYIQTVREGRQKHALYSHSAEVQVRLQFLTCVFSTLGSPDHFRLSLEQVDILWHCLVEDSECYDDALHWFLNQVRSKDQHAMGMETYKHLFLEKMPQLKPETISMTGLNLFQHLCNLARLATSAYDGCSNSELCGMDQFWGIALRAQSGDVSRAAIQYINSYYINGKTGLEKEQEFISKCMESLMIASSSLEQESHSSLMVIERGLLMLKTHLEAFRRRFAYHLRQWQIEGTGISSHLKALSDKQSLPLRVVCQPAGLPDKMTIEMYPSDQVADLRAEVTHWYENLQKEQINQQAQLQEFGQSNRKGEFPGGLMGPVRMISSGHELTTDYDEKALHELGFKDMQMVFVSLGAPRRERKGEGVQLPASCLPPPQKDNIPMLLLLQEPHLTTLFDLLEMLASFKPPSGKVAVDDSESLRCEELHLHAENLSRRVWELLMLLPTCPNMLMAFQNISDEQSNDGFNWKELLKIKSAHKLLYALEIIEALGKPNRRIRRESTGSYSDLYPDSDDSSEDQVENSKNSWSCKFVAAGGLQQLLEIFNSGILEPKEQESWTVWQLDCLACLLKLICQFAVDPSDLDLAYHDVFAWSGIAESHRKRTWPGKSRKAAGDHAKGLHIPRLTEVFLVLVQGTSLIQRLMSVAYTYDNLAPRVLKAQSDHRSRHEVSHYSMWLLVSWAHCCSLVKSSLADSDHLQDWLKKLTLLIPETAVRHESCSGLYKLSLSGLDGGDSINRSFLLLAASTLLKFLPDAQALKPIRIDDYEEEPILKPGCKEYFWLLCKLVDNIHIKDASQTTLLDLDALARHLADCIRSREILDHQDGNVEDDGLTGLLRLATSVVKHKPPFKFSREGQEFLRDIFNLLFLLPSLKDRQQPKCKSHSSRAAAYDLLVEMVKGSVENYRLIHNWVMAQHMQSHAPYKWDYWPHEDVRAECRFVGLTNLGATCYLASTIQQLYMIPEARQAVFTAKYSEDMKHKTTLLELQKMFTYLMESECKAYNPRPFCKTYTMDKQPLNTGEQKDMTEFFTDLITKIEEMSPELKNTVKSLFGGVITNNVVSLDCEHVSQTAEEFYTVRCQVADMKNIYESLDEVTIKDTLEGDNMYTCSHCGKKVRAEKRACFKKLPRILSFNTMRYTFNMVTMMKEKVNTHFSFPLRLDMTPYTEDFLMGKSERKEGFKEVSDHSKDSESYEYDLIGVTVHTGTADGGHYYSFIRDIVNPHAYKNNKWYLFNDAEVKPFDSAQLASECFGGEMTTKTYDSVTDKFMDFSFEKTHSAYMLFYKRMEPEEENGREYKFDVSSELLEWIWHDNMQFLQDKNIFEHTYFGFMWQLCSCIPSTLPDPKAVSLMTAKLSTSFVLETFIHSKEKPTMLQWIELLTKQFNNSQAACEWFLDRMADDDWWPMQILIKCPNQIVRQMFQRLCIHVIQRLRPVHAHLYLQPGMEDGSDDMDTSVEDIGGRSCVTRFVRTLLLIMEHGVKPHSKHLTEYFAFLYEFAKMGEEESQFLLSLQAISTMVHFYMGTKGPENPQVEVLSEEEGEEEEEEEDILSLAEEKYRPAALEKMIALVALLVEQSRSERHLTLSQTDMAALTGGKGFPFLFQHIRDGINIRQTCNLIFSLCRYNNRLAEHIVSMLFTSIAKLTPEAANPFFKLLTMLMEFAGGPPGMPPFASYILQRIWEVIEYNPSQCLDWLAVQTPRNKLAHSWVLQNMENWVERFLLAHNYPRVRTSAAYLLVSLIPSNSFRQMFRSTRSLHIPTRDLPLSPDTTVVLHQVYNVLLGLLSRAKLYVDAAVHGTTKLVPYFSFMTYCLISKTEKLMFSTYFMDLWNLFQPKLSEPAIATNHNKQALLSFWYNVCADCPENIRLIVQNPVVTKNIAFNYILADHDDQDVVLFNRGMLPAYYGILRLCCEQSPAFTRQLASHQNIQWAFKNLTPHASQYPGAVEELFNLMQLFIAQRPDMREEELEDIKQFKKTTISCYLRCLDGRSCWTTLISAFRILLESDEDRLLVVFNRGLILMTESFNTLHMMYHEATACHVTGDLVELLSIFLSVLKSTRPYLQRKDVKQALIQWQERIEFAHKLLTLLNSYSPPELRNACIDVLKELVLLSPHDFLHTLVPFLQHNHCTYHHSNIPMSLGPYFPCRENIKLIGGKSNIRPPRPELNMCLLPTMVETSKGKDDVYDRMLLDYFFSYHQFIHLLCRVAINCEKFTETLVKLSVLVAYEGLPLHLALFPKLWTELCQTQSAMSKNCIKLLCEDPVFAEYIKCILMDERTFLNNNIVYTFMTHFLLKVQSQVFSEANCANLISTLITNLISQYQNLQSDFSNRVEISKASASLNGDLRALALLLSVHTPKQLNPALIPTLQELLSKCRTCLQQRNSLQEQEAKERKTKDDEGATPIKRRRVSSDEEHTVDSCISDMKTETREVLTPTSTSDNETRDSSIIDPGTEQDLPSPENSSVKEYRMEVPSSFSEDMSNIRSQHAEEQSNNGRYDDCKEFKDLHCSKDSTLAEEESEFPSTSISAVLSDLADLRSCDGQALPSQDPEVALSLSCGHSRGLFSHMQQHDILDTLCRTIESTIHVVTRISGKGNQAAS

Cc1conc1C1CN(C(=O)CCl)C1
inactive: USP34 -0.684 | USP36 -0.258 | USP38 -0.799 | USP39 0.247 | USP4 -0.913
